Assay results published in PubChem BioAssay (NCATS).
Where “and” joins values, the source holds several entries; their conditions need not be identical. Equal values may be shown once. Records with an inconclusive call do not appear. A structure can be active in one record and inactive in another. Calls of active or inactive are those of the source. Unless noted, calls follow the shape of the dose curve; as a rule, active = well fitted curve in the direction sought with a large enough effect; inconclusive = small, poorly fitted or top-dose-only effect, or another doubt; inactive = no such curve, though single readings can be large; an effect the other way counts as inactive or inconclusive.

What was measured:
[1] = target: Cytochrome P450 2D6 (Homo sapiens) (UniProt P10635); test: Cytochrome P450 family 2 subfamily D member 6 (CYP2D6) small molecule antagonists: luciferase biochemical (cell-free) qHTS assay (AID 1645840; active = well fitted curve in the direction sought with a large enough effect in the repeat runs; an effect the other way counts as inactive or inconclusive; also: nearly all actives have a fitted effect of over 55% in size; as to activity change, negative = inhibition: % is scaled to controls: 0 for no effect and ±100 for the full control effect)
Method in brief: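 P450-Glo luminescent screen: recombinant CYP2D6 enzyme–proluciferin substrate mix preincubated with compound 10 min at room temperature, then NADPH regeneration added for 1 h at room temperature. Detection reagent added for 20 min; luciferin light read as relative luminescence units.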

[2] = target: Cytochrome P450 2C9 (Homo sapiens) (UniProt P11712); test: Cytochrome P450 family 2 subfamily C member 9 (CYP2C9) small molecule antagonists: luciferase biochemical (cell-free) qHTS assay (AID 1645842; active = well fitted curve in the direction sought with a large enough effect in the repeat runs; an effect the other way counts as inactive or inconclusive; also: nearly all actives have a fitted effect of over 55% in size; as to activity change, negative = inhibition: % is scaled to controls: 0 for no effect and ±100 for the full control effect)
Method in brief: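 Luminescence, after 20 min with luciferin detection reagent, reflected CYP2C9 turnover during a 1 h NADPH-driven reaction at 37C. Enzyme-substrate mix contained 0.4% bovine serum albumin and was preincubated with compound 10 min at room temperature.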

[3] = Primary qHTS for inhibitors of nuclear receptor binding SET domain protein 2 (NSD2) in an isogenic RCH-ACV NSD2 p.E1099K mutant (9B) (AID 1645876); also: nearly all actives have a fitted effect of over 70% in size
[4] = Primary qHTS for inhibitors of nuclear receptor binding SET domain protein 2 (NSD2) in an RCH-ACV wild type WT cells (2C) (AID 1645877); also: nearly all actives have a fitted effect of over 70% in size
[5] = target: Catechol O-methyltransferase (Homo sapiens) (UniProt P21964); test: Confirmatory Screen for Target Class Profiling of Small Molecule Inhibitors of Methyltransferases (AID 1745852; calls by dose curve; as to activity change, negative = inhibition: % is scaled to controls: 0 for no effect and ±100 for the full control effect); settings: MTase-Glo luminescence, SAH detection, recombinant enzyme; measured here: COMT max response; stronger effect = lower value
[6] = target: Guanidinoacetate N-methyltransferase (Homo sapiens) (UniProt Q14353); test: as above; settings: activity change, negative = inhibition: at 57.3 µM (top of the series) unless noted
[7] = target: Nicotinamide N-methyltransferase (Homo sapiens) (UniProt P40261); test: as above; settings: MTase-Glo luminescence, SAH detection, recombinant enzyme; measured here: NNMT max response; stronger effect = lower value
[8] = target: Phenylethanolamine N-methyltransferase (Homo sapiens) (UniProt P11086); test: as above; settings: MTase-Glo luminescence, SAH detection, recombinant enzyme; measured here: PNMT max response; stronger effect = lower value
Potency is read from the fitted curve at half-maximal effect.

Phenylethanolamine N-methyltransferase (Homo sapiens), sequence (P11086 whole entry, looked up): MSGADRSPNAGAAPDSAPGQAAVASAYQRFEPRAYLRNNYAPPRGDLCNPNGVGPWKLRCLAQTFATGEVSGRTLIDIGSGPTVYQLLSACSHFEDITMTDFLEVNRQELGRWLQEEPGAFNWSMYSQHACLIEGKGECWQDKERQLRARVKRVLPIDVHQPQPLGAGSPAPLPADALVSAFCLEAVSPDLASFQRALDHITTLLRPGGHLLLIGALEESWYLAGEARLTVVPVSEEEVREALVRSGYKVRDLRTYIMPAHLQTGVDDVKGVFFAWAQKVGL
Cytochrome P450 2C9 (Homo sapiens), sequence (P11712 whole entry, looked up): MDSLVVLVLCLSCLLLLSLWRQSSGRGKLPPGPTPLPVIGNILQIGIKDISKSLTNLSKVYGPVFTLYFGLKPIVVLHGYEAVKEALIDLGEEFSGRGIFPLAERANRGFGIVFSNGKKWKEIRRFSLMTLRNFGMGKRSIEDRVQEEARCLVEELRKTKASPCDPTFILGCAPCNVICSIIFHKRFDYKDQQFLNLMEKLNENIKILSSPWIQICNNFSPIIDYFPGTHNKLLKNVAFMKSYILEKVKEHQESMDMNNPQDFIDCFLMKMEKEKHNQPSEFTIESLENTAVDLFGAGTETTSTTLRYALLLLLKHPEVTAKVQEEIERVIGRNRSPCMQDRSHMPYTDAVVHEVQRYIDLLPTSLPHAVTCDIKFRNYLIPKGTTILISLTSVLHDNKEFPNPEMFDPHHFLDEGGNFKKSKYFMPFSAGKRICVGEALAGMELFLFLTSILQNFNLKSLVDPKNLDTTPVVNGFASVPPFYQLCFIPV
Cytochrome P450 2D6 (Homo sapiens), sequence (P10635 whole entry, looked up): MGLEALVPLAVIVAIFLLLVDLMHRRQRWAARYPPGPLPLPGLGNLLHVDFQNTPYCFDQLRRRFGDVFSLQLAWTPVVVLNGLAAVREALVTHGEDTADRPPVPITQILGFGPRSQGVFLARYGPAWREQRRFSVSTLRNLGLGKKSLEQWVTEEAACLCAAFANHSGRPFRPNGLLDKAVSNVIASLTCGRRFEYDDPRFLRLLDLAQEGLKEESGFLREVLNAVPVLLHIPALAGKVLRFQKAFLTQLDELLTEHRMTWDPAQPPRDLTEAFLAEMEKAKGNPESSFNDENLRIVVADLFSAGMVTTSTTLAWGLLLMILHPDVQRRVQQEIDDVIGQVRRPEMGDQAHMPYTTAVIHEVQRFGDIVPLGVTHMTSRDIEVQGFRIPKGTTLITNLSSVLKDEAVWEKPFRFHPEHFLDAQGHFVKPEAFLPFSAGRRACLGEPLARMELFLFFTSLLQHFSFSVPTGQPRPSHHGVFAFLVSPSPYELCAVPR
Nicotinamide N-methyltransferase (Homo sapiens), sequence (P40261 whole entry, looked up): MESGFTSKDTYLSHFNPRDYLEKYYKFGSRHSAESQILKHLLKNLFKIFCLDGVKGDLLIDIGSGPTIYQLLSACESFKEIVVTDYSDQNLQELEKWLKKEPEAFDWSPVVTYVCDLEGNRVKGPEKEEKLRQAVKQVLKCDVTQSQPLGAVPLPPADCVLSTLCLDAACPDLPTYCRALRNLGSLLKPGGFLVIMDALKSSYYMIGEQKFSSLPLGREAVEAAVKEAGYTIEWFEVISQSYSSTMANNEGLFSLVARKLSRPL
Catechol O-methyltransferase (Homo sapiens), sequence (P21964 whole entry, looked up): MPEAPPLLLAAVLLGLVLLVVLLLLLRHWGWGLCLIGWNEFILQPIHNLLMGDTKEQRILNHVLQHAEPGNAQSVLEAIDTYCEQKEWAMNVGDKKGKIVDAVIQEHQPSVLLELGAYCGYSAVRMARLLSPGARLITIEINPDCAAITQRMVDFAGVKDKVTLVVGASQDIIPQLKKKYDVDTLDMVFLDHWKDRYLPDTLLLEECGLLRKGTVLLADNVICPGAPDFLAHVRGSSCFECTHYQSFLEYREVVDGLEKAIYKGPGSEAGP

SMILES | Potency [1] | Potency [2] | Potency [3] | Potency [4] | activity [5] | Potency [6] | activity [7] | activity [8] | activity change, negative = inhibition [6]
C[C@H](Oc1cc(-n2cnc3ccc(CN4CCN(C)CC4)cc32)sc1C(N)=O)c1ccccc1C(F)(F)F | 21.3 µM (active) | 6.74 µM (active) | 1.15 µM (active) | 1.29 µM (active) | – | – | – | – | –
O=C(NCC1(N2CCN(c3ccccc3)CC2)CCOCC1)c1cccnc1Sc1ccccc1 | inactive | 3.79 µM (active) | inactive | inactive | – | – | – | – | –
COc1cc(Br)c(S(=O)(=O)Nc2ccc(Cl)c(O[C@@H]3CCN(C)C3)c2)cc1OC | 15.1 µM (active) | 10.7 µM (active) | 12.9 µM (active) | 11.5 µM (active) | – | – | – | – | –
COc1cc(CCc2cc(NC(=O)c3ccc(N4CC(C)NC(C)C4)cc3)n[nH]2)cc(OC)c1 (configuration not stated) | 12 µM (active) | inactive | 9.16 µM (active) | 10.3 µM (active) | – | – | – | – | –
CCN1CCN(Cc2ccc(C(=O)Nc3ccc(C)c(Oc4ccc5c(c4)CC(=O)N5)c3)cc2C(F)(F)F)CC1 | 16.9 µM (active) | 23.9 µM (active) | 16.3 µM (active) | 16.3 µM (active) | – | – | – | – | –
CC(C)c1noc(C2CCN(c3ncnc(Nc4ccc(S(C)(=O)=O)cc4F)c3[N+](=O)[O-])CC2)n1 | inactive | inactive | inactive | inactive | – | – | – | – | –
CCOc1ccc(CCNC(=O)c2cc3sc(Cl)cc3n2C)cc1OCC | inactive | 2.39 µM (active) | inactive | inactive | – | – | – | – | –
NS(=O)(=O)Nc1ncnc(OCCOc2ncc(Br)cn2)c1-c1ccc(Br)cc1 | inactive | 4.77 µM (active) | 16.3 µM (active) | 11.5 µM (active) | – | – | – | – | –
COc1cc(N2CCC(N)CC2)ccc1Nc1ncc(Cl)c(-c2c[nH]c3ccccc23)n1 | 21.3 µM (active) | 3.01 µM (active) | 1.45 µM (active) and 1.66 µM (active) | 1.63 µM (active) and 2.35 µM (active) | -32.1% | 24.1 µM (active) | -35.8% | -27% | –
CN1CCN(Cc2ccc(NC(=O)Cc3ccc(Oc4cc(NC(=O)C5CC5)ncn4)cc3)cc2C(F)(F)F)CC1 | 15.1 µM (active) | 19 µM (active) | 0.649 µM (active) | 0.817 µM (active) | -8.91% | – | -29.5% | -13.7% | 0.726%
Cc1cc(NC(=O)c2cccc(NC(=O)/C=C/CN(C)C)c2)ccc1Nc1nccc(-c2cccnc2)n1 | 10.7 µM (active) | 16.9 µM (active) | 4.61 µM (active) | 4.59 µM (active) | -3.09% | – | -3.09% | -2.64% | 1.37%
CCC1C(=O)N(C)c2cnc(Nc3ccc(C(=O)NC4CCN(C)CC4)cc3OC)nc2N1C1CCCC1 (configuration not stated) | inactive | 2.13 µM (active) | 0.0073 µM (active) | 0.0082 µM (active) | – | – | – | – | –
COc1ccccc1N1CCN(c2ncnc3n[nH]c(Br)c23)CC1 | inactive | 7.56 µM (active) | 23 µM (active) | 16.3 µM (active) | -8.96% | – | -42.7% | -19.8% | -0.635%
COC1CCN(C(=O)c2cc(Cc3n[nH]c(=O)c4ccccc34)ccc2F)CC1 | inactive | 23.9 µM (active) | 13.2 µM (active) | 8.33 µM (active) | – | – | – | – | –
c1cc(NCCc2c[nH]c3ccccc23)cc(Nc2ccncc2)c1 | 0.477 µM (active) | 0.674 µM (active) | 7.28 µM (active) | 3.25 µM (active) | -7.79% | 48.2 µM (active) | -26% | -13.2% | –
CC[C@H]1CN(c2nc(N)c(C(N)=O)nc2Cl)CCN1C1CCN(Cc2ccc(Cl)cc2)CC1 | 12 µM (active) | 7.56 µM (active) | inactive | inactive | -6.83% | – | -61.1% | -5.17% | -2.17% [at 29.8 µM]
Cc1cc(NC(=O)NCCN2CCC(O)(Cc3ccccc3)CC2)c2ccccc2n1 | 8.49 µM (active) | inactive | inactive | inactive | -2.12% | – | 2.4% | 0.991% | 0%
COc1ccccc1OCCNCC(O)CCOc1cccc2[nH]c3ccccc3c12 (configuration not stated) | 0.301 µM (active) | 0.301 µM (active) | 18.3 µM (active) | 14.5 µM (active) | -5.33% | – | -4.12% | -93.1% | 2.56%
Cc1[nH]c(/C=C2\C(=O)Nc3ccc(F)cc32)c(C)c1C(=O)NCCN1CCCC1 | inactive | inactive | 16.3 µM (active) and 7.23 µM (active) | 11.5 µM (active) and 7.23 µM (active) | – | – | – | – | –
Cn1ncc(Cl)c1-c1cc(C(=O)NC(CN)Cc2ccc(F)c(F)c2)oc1Cl (configuration not stated) | 12 µM (active) and 13.5 µM (active) | 8.49 µM (active) | 728 nM (active) and 833 nM (active) | 817 nM (active) and 742 nM (active) | – | – | – | – | –
COc1cc2c(cc1-c1c(C)noc1C)ncc1[nH]c(=O)n(C(C)c3ccccn3)c12 (configuration not stated) | inactive | 5.35 µM (active) | 0.325 µM (active) | 0.325 µM (active) | -17.8% | – | -29.4% | 0.401% | 3.12%

SMILES | Potency [1] | Potency [2] | Potency [3] | Potency [4] | activity [5] | Potency [6] | activity [7] | activity [8] | activity change, negative = inhibition [6]
COc1cc2ncnc(Nc3cccc(I)c3)c2cc1OC | 12 µM (active) | 13.5 µM (active) | 16.3 µM (active) | 14.5 µM (active) and inactive | -55.8% | 34.1 µM (active) | -40.1% | -56.9% | –
COc1cc(/C=N\NC(=O)c2ccc3c(c2)OCO3)ccc1OCc1ccccc1 | 2.39 µM (active) | 2.39 µM (active) | inactive | inactive | -3.52% | – | -20.5% | -1.07% | 1.69%
CCCC(Nc1nc(-c2ccc(NC(=O)NCC)c(OC)c2)ncc1C)c1cccnc1 (configuration not stated) | 5.35 µM (active) | 0.239 µM (active) | 0.183 µM (active) | 0.115 µM (active) | – | – | – | – | –
N#Cc1cnc2c(Cl)cc(NCc3cn(CCN4CCCCCC4)nn3)cc2c1Nc1ccc(F)c(Cl)c1 | 0.849 µM (active) | 3.38 µM (active) | 20.5 µM (active) | 11.5 µM (active) | -24.8% | 15.2 µM (active) | -26.2% | -36.9% | –
CC(C)n1nc(C#Cc2ccccc2)c2c(N)ncnc21 | 19 µM (active) | 0.601 µM (active) | 1.83 µM (active) | 3.25 µM (active) | – | – | – | – | –
CC(C)(O)C(=O)N1CCN(c2ccc(C(F)(F)F)c(C3=C(c4c[nH]c5ccccc45)C(=O)NC3=O)c2)CC1 | 21.3 µM (active) | 3.79 µM (active) | 1.15 µM (active) | 1.03 µM (active) | -37.9% | 30.4 µM (active) | -37% | -34.7% | –
Clc1ccc(Cn2c(Cc3ccccc3)nc3ccccc32)cc1 | 10.7 µM (active) | 9.52 µM (active) | 11.5 µM (active) | 18.3 µM (active) | -6.59% | – | -51% | -7.3% | -6.78%
CC1=C(C(=O)OC2CCCCC2)C(c2ccc([N+](=O)[O-])cc2)C2=C(CC(C)(C)CC2=O)N1 (configuration not stated) | 21.3 µM (active) | 12 µM (active) | inactive | inactive | -30.3% | 19.2 µM (active) | -8.48% | -64.1% | –
O=C(NCCCNc1nc(Nc2cccc(CN3CCOCC3)c2)ncc1C1CC1)C1CCC1 | 6.01 µM (active) | 8.49 µM (active) | 2.63 µM (active) | 1.18 µM (active) | -3.13% | – | -11.4% | -23.2% | 0%
CC(C)(C)Sc1c(CC(C)(C)C(=O)O)n(Cc2ccc(Cl)cc2)c2ccc(OCc3ccc4ccccc4n3)cc12 | inactive | 1.69 µM (active) | inactive | inactive | 1.57% | inactive | -17.1% | -5.18% | –
O=C(COc1ccc2ccccc2c1Br)Nc1cccnc1 | 0.301 µM (active) | 8.49 µM (active) | inactive | inactive | – | – | – | – | –
COc1ccc(NC(=O)c2ccc(-c3ccc(-c4nnc(C)o4)cc3C)cc2)cc1N1CCN(C)CC1 | 30.1 µM (active) | 19 µM (active) | 20.5 µM (active) | 10.3 µM (active) | – | – | – | – | –
Cn1cc(-c2ccc(F)c(C(F)(F)F)c2)nc1C1CCN(c2ncnc3[nH]ncc23)CC1 | inactive | inactive | inactive | inactive | 2.12% | – | -37.5% | -1.21% | 1.12% [at 9.47 µM]
Fc1ccc(N2CCCCC2)c(NC(=S)c2ccncc2)c1 | 1.69 µM (active) | 6.01 µM (active) | 10.3 µM (active) | 12.9 µM (active) | -6% | – | -9.58% | -11.8% | 2.26%
C=CC(=O)Nc1cc(-n2c(=O)ccc3cnc4ccc(-c5ccc(NS(C)(=O)=O)cc5)cc4c32)ccc1C | inactive | 1.51 µM (active) | 3.26 µM (active) | 3.66 µM (active) | – | – | – | – | –
Cc1nc(C#Cc2ccnc(Cl)c2)c(C)n1-c1ccc(F)cc1 | 19 µM (active) | inactive | 11.5 µM (active) | 11.5 µM (active) | -47.3% | 30.4 µM (active) | -47.6% | -47.9% | –
O=C(NS(=O)(=O)c1ccc(Br)s1)c1ccc(Cl)cc1Cl | inactive | 2.68 µM (active) | 10.3 µM (active) | 9.16 µM (active) | – | – | – | – | –
N#Cc1ccc(COC[C@H]2O[C@@H](n3c(NCc4ccc(Cl)c(Cl)c4)nc4c(N)ncnc43)[C@H](O)[C@@H]2O)cc1 | 10.7 µM (active) | 10.7 µM (active) | 14.8 µM (active) | 9.34 µM (active) | -4.68% | 23.5 µM (active) | -79.6% | -74.2% | –
Cc1ccc(S(=O)(=O)NCc2ccc(C(=O)NCCN(Cc3ccccc3)C(C)C)cc2)cc1 | 12 µM (active) | 9.52 µM (active) | 16.3 µM (active) | 23 µM (active) | – | – | – | – | –
CC(C)(C)c1ccc(-c2nc3c(N4CCN(Cc5ccc6nccnc6c5)CC4)cccc3[nH]2)cc1 | inactive | 2.13 µM (active) | 9.16 µM (active) | 11.5 µM (active) | – | – | – | – | –
O=C(NC1CCN(CCCCC2(C(=O)NCC(F)(F)F)c3ccccc3-c3ccccc32)CC1)c1ccccc1-c1ccc(C(F)(F)F)cc1 | 1.07 µM (active) | 15.1 µM (active) | 2.9 µM (active) | 2.9 µM (active) | – | – | – | – | –
